Results published in PubChem BioAssay AID493248 (Broad Institute, 2011).
In all, about 2,300 compounds went through this assay and about 1,400 (61%) were called active. Inconclusive results (about 7%) are left out. How the calls were made is not given here. So high a share suggests a set chosen from earlier hits. A selection follows. Results with a measured potency or affinity are listed apart.

Target: FAD-linked sulfhydryl oxidase ALR (Homo sapiens) (UniProt P55789)
Experiment: inhibitors of human ALR sulfhydryl oxidase, dose response, biochemical, H2O2 detection, luminescence, cherry-pick (AID 493248)
Details: purified ALR, DTT oxidation, H2O2 HRP-luminol luminescence; at 10 µM (top of the series)

Sequence of FAD-linked sulfhydryl oxidase ALR (Homo sapiens) (P55789 whole entry, looked up): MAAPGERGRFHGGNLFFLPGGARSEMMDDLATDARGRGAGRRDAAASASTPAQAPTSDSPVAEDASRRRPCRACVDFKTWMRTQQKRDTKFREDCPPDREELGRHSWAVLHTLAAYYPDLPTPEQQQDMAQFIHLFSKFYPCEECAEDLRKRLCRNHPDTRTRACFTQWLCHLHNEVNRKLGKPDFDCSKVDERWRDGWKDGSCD

SMILES | activity change, negative = inhibition [%]
COc1ccc(C)cc1NCc1ccc(OC)c(C)c1OC | -55.4
Cc1ccc(N2CC(=O)N(NC(=O)CN3CCN(c4ccccc4)CC3)CC2=O)cc1 | -47.4
COc1ccc(C(=O)N/N=C/C2CC=CCC2)cc1OC (configuration not stated) | -39.6
CN1C(=O)C2C(c3ccc(N(C)C)cc3)=NN(Cc3ccccc3)C2C1=O (configuration not stated) | -0.925
Fc1ccc(-n2c(-c3ccc4c(c3)OCO4)n[nH]c2=S)cc1Cl | -56.2
Cc1nc2cc(N)ccc2n1-c1ccccc1 | 367
CC1=Nc2ccccc2N=C(N)C1c1ccccc1 (configuration not stated) | -61.3
Cc1cc(C(=O)NNc2ccc(F)cc2F)no1 | 5.89
COc1cc(C(=S)N(C)C)ccc1O | -5.3
Oc1ccc(/C=N/N=C/c2ccc(O)cc2)cc1 | 256
O=Cc1ccc(O)c(O)c1 | -17.2
Oc1ccc(N=Cc2ccc(O)c(O)c2)cc1 | 102
CC(C)CNC(=O)C(=O)N/N=C/c1cccs1 | -15.3
CCn1c(O)c(/C=N/n2cnnc2)sc1=S | -33
Cc1cccc(NCCNc2cccc(C)c2)c1 | -44.1
Cc1cccc(N/N=C/c2ccncc2)c1 | -105
C/C(=N\NC(=O)CCCNc1ccc(C)cc1)c1ccccn1 | 419
CC(C)C(=O)c1ccc(O)c(O)c1 | -24.1
Cc1cccc(Nc2nc(N)nc(CCl)n2)c1C | -38.4
CN(C)CCC(=O)N1c2ccccc2Sc2ccc(C(F)(F)F)cc21 | -13.8
CCNc1nc(OC)nc(N(OC)S(=O)(=O)c2ccc(C)cc2)n1 | -55.8
CC(C)(O)C#Cc1ccc(C(=O)NC2CCCCC2)s1 | -45.6
O=S(=O)(Cc1ccccc1)N(O)c1ccccc1 | -38.7
CCCN1C(=O)c2cc(C(=O)NC3CCCCCC3)ccc2C1O (configuration not stated) | -16.6
Cc1ccc(NC(=O)CCC(=O)N/N=C/c2ccc(O)cc2)cc1 | -2.67
O=C(CCn1cnc2ccccc21)N/N=C/c1ccc(O)cc1 | -88.9

SMILES | activity change, negative = inhibition [%]
Nc1c(Cl)ncnc1N/N=C/c1cccc(O)c1 | -7.72
O/N=C/c1cccn1-c1ccc(O)cc1 | -99.2
O=C(C[n+]1ccccc1)N/N=C/c1ccc(O)cc1 | -108
O=c1oc2ccccc2n1CSC1=NCCS1 | -21.8
O=[n+]1cc(-c2cc3ccccc3o2)n([O-])c2c1CCCC2 | -33.9
Cc1cc(Nc2ccccc2)n(CCC#N)n1 | -16.4
CC(C)NC(=O)c1ccccc1S(=O)c1ccccc1C#N (configuration not stated) | -2.78
CN(C)c1ccc(/C(=N\O)C(F)(F)F)cc1 | -20
O=C(O)c1ccccc1Nc1ccccc1 | -21
Cc1ccc(Nc2c(F)c(F)c(F)c(F)c2C(=O)O)c(C)c1 | -51.9
Cc1ccc(O)c(-c2cc(C(F)(F)C(F)F)[nH]n2)c1 | 3.95
COc1ccc([N+](=O)[O-])cc1NC1CCCCC1 | -14.6
COc1ccc(CCC(=O)N2CCCC(Nc3ccc(OC)cc3)C2)cc1 (configuration not stated) | 9.94
Cc1ccc2[nH]cc(CCNC(=O)c3cccnc3)c2c1 | -59.6
Cn1c(=O)c2c(-c3ccccc3)n(-n3cnnc3)cc2n(C)c1=O | -14.5
Cc1cccc(C2CN(C)CCc3c2cc(O)c(O)c3Cl)c1 (configuration not stated) | -100
C=CCN1CCc2cc(O)c(O)cc2C(c2ccccc2)C1 (configuration not stated) | -91.4
Cn1c(=O)[nH]c(=O)c2c1[nH]c(=S)n2Cc1ccc(Cl)cc1 | -38.6
CCN1CCN(Cc2nc3c(c(=O)n(C)c(=O)n3C)n2CC(=O)c2ccccc2)CC1 | 13.8
CCCCCn1c(Br)nc2c1c(=O)n(CC(N)=O)c(=O)n2C | -20.4
N#C/C(N=Nc1ccccc1O)=N\Nc1ccccc1O | 22.3
CC(C)(C)Nc1c(-c2cccs2)nc2ccccn12 | -39.4
Nc1ccc2sc(N)nc2c1 | 299
Cc1cc(NC(=O)c2sc(Nc3ccc(F)cc3)nc2N)no1 | -41.5
O=C(c1ccccn1)N1CCCC(N2CCN(c3ccc(F)cc3)CC2)C1 (configuration not stated) | -82.4
CC(C)N(c1nnc(N)s1)C(C)C | -37.4

SMILES | activity change, negative = inhibition [%]
COc1ccc(C(N)CCc2ccco2)cc1 (configuration not stated) | 0.936
Cc1ccc(NC(=O)Nc2cccs2)nc1 | -2.58
CC(C)NC(=O)Nc1cccs1 | -47.1
O=C(Nc1cccs1)Nc1c(F)cc(F)cc1Br | -42.8
Cc1ccc(N2CCN(CCCN3C(=O)C4CCCN4C3=O)CC2)cc1 (configuration not stated) | -22.5
Oc1ccc(NCc2cccs2)cc1 | 41.7
COc1ccc(NC2CCCN(C(=O)c3oc(C)cc3C)C2)cc1OC (configuration not stated) | 75.6
O=C(C1CCCC1)N1CCCC(Nc2ccc(F)cc2)C1 (configuration not stated) | -72.7
CCCCNC(=O)c1onc(CCl)c1C(=O)OC | -46.6
C=CCNC(=O)c1onc(CSc2ccc(C)c(C)c2)c1C(=O)O | 10.6
Cc1cc2c(N3CCCCC3C)ncnc2s1 (configuration not stated) | -5.25
Cc1ccc(NC(=O)C2CCN(S(=O)(=O)c3cccc4cccnc34)CC2)nc1 | -47.3
CC(c1ccc(F)cc1)n1c(-c2cccs2)n[nH]c1=S (configuration not stated) | -12.6
CCn1c(-c2cc(Cl)ccc2OC)n[nH]c1=S | -40.3
Cc1cccc(-n2c(C)n[nH]c2=S)c1C | -35.3
Cc1n[nH]c(=S)n1-c1ccc(Cl)cc1 | -91.4
CC(NS(=O)(=O)c1ccccc1)c1n[nH]c(=S)n1-c1ccccc1 (configuration not stated) | -28.7
Oc1c(Br)cc(Br)c(/C=N/n2c(-c3ccccc3)n[nH]c2=S)c1Br | -75.2
CCn1c(N)[n+](CC(=O)Nc2ccc(SC(F)F)cc2)c2ccccc21 | 17.1
Cc1cc(NCc2ccccn2)nc2ccccc12 | 16.8
Cc1nn(CC2CCCCC2)c(N)c1-c1ccccc1 | -21.2
CN(CC(=O)NCc1ccco1)S(=O)(=O)c1ccc2c(c1)n(C)c(=O)c(=O)n2C | -5.75
Cc1ccc(S(=O)(=O)NNC(=O)c2ccc(O)cc2)cc1 | -54.2
Cc1cc(C)nc(Sc2c(C)nn(-c3ccccc3)c2C)n1 | -4.01
Cc1ccc([N+](=O)[O-])cc1S(=O)(=O)Nc1ccc(O)c(Sc2ncn[nH]2)c1 | -101
Cc1cccc(NC(=O)C2CCN(S(=O)(=O)c3cccc4cccnc34)CC2)c1 | -19.2

SMILES | activity change, negative = inhibition [%]
CN(C)/N=C/c1ccc(OC(=O)c2cccc([N+](=O)[O-])c2)cc1 | -3.63
COc1ccc(N=C(N(C)C)P(=O)(N(C)C)N(C)C)cc1 | -0.552
Nc1ccc2c(c1)-c1ccccc1S(=O)(=O)N2 | -105
Cn1nc(-c2ccc(Cl)cc2)c2cc(C(=O)NC3CC3)sc21 | -2.11
CCN1CCN(C(=O)c2cc3c(-c4ccc(Cl)cc4)nn(C)c3s2)CC1 | -4.97
COc1cccc(-c2nc(CCl)cs2)c1 | 22.5
Fc1ccc2c(c1)/C(=N/Nc1ccccn1)CCS2 | -12.8
COc1ccc(-c2cc(-c3n[nH]c(=S)n3-c3cc(OC)ccc3OC)[nH]n2)cc1 | 46.9
O=C(CN1C(=O)S/C(=C\C=C\c2ccccc2)C1=O)Nc1ccc(C(=O)O)cc1 | -22.9
O=c1c2c(nc3n1CCCCC3)sc1c(O)cccc12 | -92.9
COc1cc(/C=N/Nc2cc(C)nc(N)n2)ccc1O | -108
COc1ccc2c(/C=N/NS(=O)(=O)c3ccc(C)cc3)c[nH]c2c1 | -4.96
COc1ccc(/C=N/Nc2ccc([N+](=O)[O-])cc2)cc1O | -70
COc1ccccc1NS(=O)(=O)c1cc([N+](=O)[O-])ccc1N/N=C/c1c[nH]c2ccccc12 | 0.734
Oc1ccc(/C=N/NC2=NCCCCC2)cc1 | -110
O=[N+]([O-])c1cccc(N/N=C/c2cccc(O)c2O)c1 | -6.94
O=C(CNc1ccccc1)N/N=C/c1c[nH]c2ccccc12 | -29.1
COc1ccc2nc3ccccc3nc2c1N | 417
COc1ccc(Nc2nc(N)c3ccccc3n2)c(OC)c1 | -5.05
Cn1c(CNc2ccc(F)cc2)nc2ccccc21 | 4.17
CCN1C(=O)c2cccc3c(N)ccc1c23 | -69.8
Cc1ccc(S(=O)(=O)NCC(=O)NCC2CCCCC2)cc1C | 18.2
Cn1c(=O)[nH]c(=O)c2c1[nH]c(=S)n2Cc1ccccc1 | -58.1
O=C(c1cc(-c2ccc(O)cc2)on1)N1CCCCCC1 | -103
Cc1cnc(C(=O)Nc2ccc(C(=O)N3CCCCC3)cc2)cn1 | 0.57
CC(C)(C)C(=O)NC1=NCCS1 | -0.254

SMILES | activity change, negative = inhibition [%]
C/C(=N\NC(=O)c1csc2ccccc12)c1ccc(O)cc1 | -107
COc1ccc(CNc2ccc(Br)cc2)cc1 | -0.843
C/C(=N\Nc1ccccn1)c1ccc(OC(F)F)cc1 | 30.6
COc1cc(C(=O)n2nc(C)cc2C)ccc1O | 108
CC(C)(C)NC(=O)C(Cc1ccccc1)NS(=O)(=O)c1ccc2c(c1)CCC(=O)N2 (configuration not stated) | -98.2
COc1c(Cl)cc(C(=O)NN)cc1Cl | -36.3
Cc1ccc(-n2[nH]c(C)c(/C=N/NC(=O)c3ccc(O)cc3O)c2=O)cc1 | -40.4
NNC(=O)c1cc(O)c(O)c(O)c1 | 8.57
CCCc1cc(=O)[nH]c(SCc2cccnc2)n1 | -44.3
CC1(C)CN(c2ccccc2)N(C(=O)c2ccc(F)cc2)C1=O | -46.1
COc1cc(/C=N/O)cc(Br)c1OC | 21.8
CCN(CC)CC(=O)c1ccc(-c2ccccc2)cc1 | -34.7
CCc1ccccc1Nc1ccc(C(=O)O)cc1N | -23
Oc1ccc(-c2cnns2)c(O)c1 | -104
N[C@@H](Cc1ccccc1)c1nnc(SCc2ccccc2Cl)o1 | -33.5
O=C(O)c1cc([N+](=O)[O-])c(Sc2nc3ccccc3[nH]2)c([N+](=O)[O-])c1 | -46.4
COc1cccc(NC(=O)c2c([N+](=O)[O-])cnn2C)c1 | -15.3
Nc1ccccc1C(O)(Cc1ccccc1)c1ccccc1 (configuration not stated) | -3.4
Fc1ccccc1Nc1n[nH]c(=S)s1 | -40.4
COc1cc(/C=N/Nc2ccc([N+](=O)[O-])cn2)cc(OC)c1O | -73.9
CC(Nc1ccccc1)c1cc(Cl)ccc1O (configuration not stated) | -48.4
C=C(C)C(=O)Nc1ccc(NC(C)C)cc1 | 266
COc1ccccc1N(Cc1ccccc1)S(=O)(=O)c1cc(C(=O)O)ccc1Cl | -48.6
